Experimental data reported in PubChem BioAssay (NCATS).
Results filed as inconclusive are left out. Active and inactive are the calls of the source. Calls follow the shape of the dose curve; as a rule, active = well fitted curve in the direction sought with a large enough effect; inconclusive = small, poorly fitted or top-dose-only effect, or another doubt; inactive = no such curve, though single readings can be large; an effect the other way counts as inactive or inconclusive.

Columns and labels:
[1] = biological target: Rap guanine nucleotide exchange factor 3 (Homo sapiens) (UniProt O95398); assay: Confirmatory qHTS for antagonist of cAMP-regulated guanine nucleotide exchange factor 3 (EPAC1) (AID 1645880); also: nearly all actives have a fitted effect of over 55% in size; also: potency is read from the fitted curve at half-maximal effect
Sequence of Rap guanine nucleotide exchange factor 3 (Homo sapiens) (O95398 whole entry, looked up): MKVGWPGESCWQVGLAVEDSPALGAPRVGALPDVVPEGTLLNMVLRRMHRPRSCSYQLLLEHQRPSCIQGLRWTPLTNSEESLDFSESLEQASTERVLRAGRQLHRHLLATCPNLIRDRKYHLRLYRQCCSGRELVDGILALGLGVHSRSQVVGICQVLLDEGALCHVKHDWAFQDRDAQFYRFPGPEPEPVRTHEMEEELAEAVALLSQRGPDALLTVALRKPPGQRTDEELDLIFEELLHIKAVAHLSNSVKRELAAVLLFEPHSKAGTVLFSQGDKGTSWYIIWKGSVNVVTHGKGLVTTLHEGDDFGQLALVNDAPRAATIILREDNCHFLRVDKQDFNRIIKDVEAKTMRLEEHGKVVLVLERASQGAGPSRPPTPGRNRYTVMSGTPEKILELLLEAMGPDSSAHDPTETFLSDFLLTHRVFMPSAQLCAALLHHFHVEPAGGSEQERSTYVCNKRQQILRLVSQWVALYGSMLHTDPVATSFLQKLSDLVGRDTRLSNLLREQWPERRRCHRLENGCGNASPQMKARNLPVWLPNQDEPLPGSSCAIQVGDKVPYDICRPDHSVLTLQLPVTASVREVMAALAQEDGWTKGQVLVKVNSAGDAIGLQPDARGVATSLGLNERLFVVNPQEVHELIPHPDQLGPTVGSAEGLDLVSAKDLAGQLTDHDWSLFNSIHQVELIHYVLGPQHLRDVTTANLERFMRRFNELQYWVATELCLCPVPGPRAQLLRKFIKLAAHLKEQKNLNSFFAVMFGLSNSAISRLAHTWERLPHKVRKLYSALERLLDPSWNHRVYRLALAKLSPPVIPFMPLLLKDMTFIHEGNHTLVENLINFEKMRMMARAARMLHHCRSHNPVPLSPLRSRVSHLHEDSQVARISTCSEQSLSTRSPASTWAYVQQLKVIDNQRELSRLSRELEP
Outline: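 Nucleotide exchange uses 100 nM EPAC1, 250 nM RAP1B-BODIPY-GDP and 50 uM GDP, with compounds in a concentration-titration series. After 5 min at room temperature, fluorescence (480 nm ex/540 nm em) is read every 5 min for 30 min. Data are normalized to control ATA and DMSO.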

[2] = biological target: Rap guanine nucleotide exchange factor 3 (Homo sapiens) (UniProt O95398); assay: Confirmatory qHTS for agonist of cAMP-regulated guanine nucleotide exchange factor 3 (EPAC1) (AID 1645881); also: nearly all actives have a fitted effect of over 75% in size; also: potency is read from the fitted curve at half-maximal effect;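 as to activation: EPAC1 catalysed release of BODIPY-GDP from Rap1B seen as fluorescence loss; 100% = effect of cAMP agonist control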
[3] = biological target: Rap guanine nucleotide exchange factor 4 (Homo sapiens) (UniProt Q8WZA2); assay: Confirmatory qHTS for agonist of cAMP-regulated guanine nucleotide exchange factor 4 (EPAC2) (AID 1645884);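 also: nucleotide exchange releases bodipy-GDP from Rap1 and this lowers its fluorescence; nearly all actives have a fitted effect of over 65% in size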; also: potency is read from the fitted curve at half-maximal effect; as to activation: % is scaled to controls: 0 for no effect and ±100 for the full control effect
Sequence of Rap guanine nucleotide exchange factor 4 (Homo sapiens) (Q8WZA2 whole entry, looked up): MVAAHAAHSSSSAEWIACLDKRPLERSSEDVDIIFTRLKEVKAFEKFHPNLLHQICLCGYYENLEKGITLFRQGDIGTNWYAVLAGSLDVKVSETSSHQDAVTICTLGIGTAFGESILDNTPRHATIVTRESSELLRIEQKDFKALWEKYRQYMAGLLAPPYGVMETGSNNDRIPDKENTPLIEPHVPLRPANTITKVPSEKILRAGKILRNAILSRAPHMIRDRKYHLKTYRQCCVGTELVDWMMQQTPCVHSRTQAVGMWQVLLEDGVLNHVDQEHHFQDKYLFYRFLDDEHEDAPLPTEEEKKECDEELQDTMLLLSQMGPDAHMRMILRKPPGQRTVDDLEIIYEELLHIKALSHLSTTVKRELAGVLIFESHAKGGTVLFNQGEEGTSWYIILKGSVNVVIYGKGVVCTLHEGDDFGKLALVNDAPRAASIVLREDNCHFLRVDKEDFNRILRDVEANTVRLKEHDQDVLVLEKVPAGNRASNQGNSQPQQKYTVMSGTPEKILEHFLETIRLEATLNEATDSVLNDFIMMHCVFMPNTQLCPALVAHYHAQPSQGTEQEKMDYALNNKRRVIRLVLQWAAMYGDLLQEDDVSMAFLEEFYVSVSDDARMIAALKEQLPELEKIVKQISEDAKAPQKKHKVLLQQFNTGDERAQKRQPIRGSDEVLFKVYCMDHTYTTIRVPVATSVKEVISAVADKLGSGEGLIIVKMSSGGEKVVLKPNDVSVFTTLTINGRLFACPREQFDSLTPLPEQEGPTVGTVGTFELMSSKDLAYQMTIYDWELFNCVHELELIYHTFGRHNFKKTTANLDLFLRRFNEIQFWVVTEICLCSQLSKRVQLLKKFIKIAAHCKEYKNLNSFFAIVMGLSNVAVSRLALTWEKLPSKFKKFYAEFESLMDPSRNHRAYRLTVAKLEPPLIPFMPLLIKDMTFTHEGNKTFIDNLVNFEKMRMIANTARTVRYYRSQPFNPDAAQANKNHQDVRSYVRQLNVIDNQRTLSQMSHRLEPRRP

[4] = biological target: Rap guanine nucleotide exchange factor 4 (Homo sapiens) (UniProt Q8WZA2); assay: Confirmatory qHTS for antagonist of cAMP-regulated guanine nucleotide exchange factor 4 (EPAC2) (AID 1645885); also: nearly all actives have a fitted effect of over 25% in size; also: potency is read from the fitted curve at half-maximal effect; as to activity change, negative = inhibition: % is scaled to controls: 0 for no effect and ±100 for the full control effect
[5] = biological target: Rap guanine nucleotide exchange factor 3 (Homo sapiens) (UniProt O95398); assay: Counterscreen qHTS for antagonist of cAMP-regulated guanine nucleotide exchange factor 3 (EPAC1) (AID 1645888);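 also: fluorescence loss as bound BODIPY-GDP is released from Rap1B; % of control where 0% means no effect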
Outline: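 Rap1B–BODIPY-GDP (250 nM) with 50 uM GDP; compounds pin-transferred to 9.74 nM–152 uM final (activator) or from 7.32 nM upwards (inhibitor). Fluorescence Ex/Em 480/540 nm read at 5 and 30 min, then after adding cAMP or buffer, at room temperature.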

O=c1c(Cl)c(Cl)cnn1Cc1nnc(-c2ccccc2Br)o1
active: Potency [1] 42.6 µM
inactive: Potency [2] | Potency [3] | Potency [4] | Potency [5]

Cc1sc(NC(=O)C2=COCCO2)nc1-c1ccc(Cl)cc1
inactive: Potency [1] | Potency [2] | Potency [3] | Potency [4] | Potency [5]

COc1ccc(S(=O)(=O)N2C(=O)/C(=C3\SC(N)=NC3=O)c3ccccc32)cc1
inactive: Potency [1] | Potency [2] | Potency [3] | Potency [4] | Potency [5]

O=C1NC(=O)C(c2ccccc2)(c2ccccc2)N1S(=O)(=O)c1ccccc1
inactive: Potency [1] | Potency [2] | Potency [3] | Potency [4] | Potency [5]

CC1CN(C(=O)CCC(=O)NCc2ccccc2)c2ccccc2S1 (stereo not given)
inactive: Potency [1] | Potency [2] | Potency [3] | Potency [4] | Potency [5]

O=C(CN1CCOCC1)Nc1ccccc1Sc1ccc(Cl)cc1
inactive: Potency [1] | Potency [2] | Potency [3] | Potency [4] | Potency [5]

Cc1ccc(S(=O)(=O)N2[C@@H](c3ccc(Br)cc3)C(C(=O)O)=CC[C@H]2c2ccc(Cl)c(Cl)c2)cc1
active: Potency [1] 67.5 µM | Potency [4] 33.8 µM
inactive: Potency [2] | Potency [3] | Potency [5]

O=C(Nc1ccccc1)c1ccccc1Br
inactive: Potency [1] | Potency [2] | Potency [3] | Potency [4] | Potency [5]

CC(=O)NCCn1c(C)cc2ccccc21
inactive: Potency [1] | Potency [2] | activation [3] 5.87% [at 17.1 µM, percent relative to cAMP agonist control] | Potency [4] | activity change, negative = inhibition [5] -13.2% [at 30.8 µM]

CC(=O)Nc1ccc(S(=O)(=O)NCCC(=O)Nc2cc(C)ccn2)cc1
inactive: Potency [1] | Potency [2] | Potency [3] | Potency [4] | Potency [5]

CCc1ccccc1C1=CC(=O)C[C@H](c2ccc(OC)cc2)C1
inactive: Potency [1] | Potency [2] | Potency [3] | Potency [4] | Potency [5]

CC(=O)/C(=C/N(C)C)Sc1ccc(C)cc1
inactive: Potency [1] | Potency [2] | Potency [3] | Potency [4] | Potency [5]

Cc1ccc(S(=O)(=O)N2CCN(CC(=O)Nc3ccccc3C(=O)NC3CC3)CC2)cc1
inactive: Potency [1] | Potency [2] | activation [3] 6.96% [at 17.1 µM, percent relative to cAMP agonist control] | Potency [4] | activity change, negative = inhibition [5] -3.04% [at 30.8 µM]

CC1CN(C(=O)N2CCOCC2)CCN1C(=O)N1CCOCC1 (stereo not given)
inactive: Potency [1] | Potency [2] | Potency [3] | Potency [4] | Potency [5]

CC1Cc2nc(SCC(=O)OCc3ccccc3)n(C)c(=O)c2S1 (stereo not given)
inactive: Potency [1] | Potency [2] | activation [3] 3.71% [at 17.1 µM, percent relative to cAMP agonist control] | Potency [4] | activity change, negative = inhibition [5] 9.81% [at 30.8 µM]

CC1(C(=O)Nc2ccc(Cl)cc2)Cc2c(-c3cccc(C(N)=O)c3)ccnc2O1 (stereo not given)
inactive: Potency [1] | Potency [2] | activation [3] 9.22% [at 17.1 µM, percent relative to cAMP agonist control] | Potency [4] | activity change, negative = inhibition [5] 3.15% [at 30.8 µM]

CC1(C)OCC(C2CC(c3ccccc3)NS(=O)(=O)O2)O1 (stereo not given)
inactive: Potency [1] | Potency [2] | Potency [3] | Potency [4] | Potency [5]

CC1CC1c1ccc(/C=C(\C#N)C(=O)Nc2ccccc2Cl)o1 (stereo not given)
inactive: Potency [1] | Potency [2] | activation [3] 3.85% [at 17.1 µM, percent relative to cAMP agonist control] | Potency [4] | activity change, negative = inhibition [5] -9.3% [at 30.8 µM]

Clc1ccc2nc(C3CCCCC3)c(CC3CCCCC3)n2c1
inactive: Potency [1] | Potency [2] | activation [3] -3.07% [at 17.1 µM, percent relative to cAMP agonist control] | Potency [4] | activity change, negative = inhibition [5] -0.327% [at 30.8 µM]

Cc1ccc(NC(=O)CN(C)C(=O)COC(=O)C2=COCCO2)cc1
inactive: Potency [1] | Potency [2] | activation [3] 6.32% [at 17.1 µM, percent relative to cAMP agonist control] | Potency [4] | activity change, negative = inhibition [5] -1.81% [at 30.8 µM]

CN(C)c1nc(Oc2ccc(=O)[nH]n2)nc(N2CCOCC2)n1
inactive: Potency [1] | Potency [2] | Potency [3] | Potency [4] | Potency [5]

COCCCn1c(=N)c(C(=O)NCc2cccnc2)cc2c(=O)n3cc(C)ccc3nc21
inactive: Potency [1] | Potency [2] | Potency [3] | Potency [4] | Potency [5]

CN1CCN(C(CNC(=O)c2ccc(Br)o2)c2ccc(F)cc2)CC1 (stereo not given)
active: Potency [4] 1.69 µM
inactive: Potency [1] | Potency [2] | activation [3] 4.5% [at 17.1 µM, percent relative to cAMP agonist control] | activity change, negative = inhibition [5] -2.27% [at 30.8 µM]

O=C1C(=Cc2cn(-c3ccccc3)nc2-c2ccc(OCc3ccccc3)cc2)SC(=S)N1CCS(=O)(=O)O
active: Potency [1] 33.8 µM
inactive: Potency [2] | Potency [3] | Potency [4] | Potency [5]

CCCCn1c(N)c(N(CCC(C)C)C(=O)Cc2ccc(S(=O)(=O)N3CCOCC3)s2)c(=O)[nH]c1=O
inactive: Potency [1] | Potency [2] | Potency [3] | Potency [4] | Potency [5]

COc1ccccc1NC(=O)c1sc2nc(C)c(C(=O)Nc3ccc(C)cc3C)c(-c3ccco3)c2c1N
inactive: Potency [1] | Potency [2] | Potency [3] | outcome [4] inactive [at 12.7 µM] | Potency [5]

CN(C)C(=O)c1cccc(-c2cnc3c(NC=O)cc(-c4ccc(F)cc4)cn23)c1
inactive: Potency [1] | Potency [2] | Potency [3] | Potency [4] | Potency [5]

Cc1ccc(C(NC(=O)C(C)C)c2cc([N+](=O)[O-])c3cccnc3c2O)cc1 (stereo not given)
inactive: Potency [2] | activation [3] 0.958% [at 17.1 µM, percent relative to cAMP agonist control] | Potency [4] | activity change, negative = inhibition [5] -17.2% [at 30.8 µM]
active: Potency [1] 35.5 µM

CCCC1C2CN(C(C)C)CC=C2C(C#N)=C(N)C1(C#N)C#N (stereo not given)
active: Potency [1] 37.9 µM | Potency [2] 35.5 µM | Potency [3] 56.2 µM | Potency [4] 33.8 µM
inactive: Potency [5]

Cc1ccc(S(=O)(=O)Nc2cccc(C(=O)NCC(c3ccco3)N3CCCCC3)c2)cc1F (stereo not given)
inactive: Potency [1] | Potency [2] | Potency [3] | Potency [4] | Potency [5]

COC(=O)C1=CN(Cc2ccc(OC)c(OC)c2)C=C(C(=O)OC)C1c1cccc(F)c1
inactive: Potency [1] | Potency [2] | Potency [3] | Potency [4] | Potency [5]

CC(C)[C@H](NC(=O)NCCc1ccc(F)cc1)C(=O)O
inactive: Potency [1] | Potency [2] | activation [3] 8.32% [at 17.1 µM, percent relative to cAMP agonist control] | Potency [4] | activity change, negative = inhibition [5] -8.58% [at 30.8 µM]

CNc1ccc(/C=C(\C#N)C(=O)Nc2ccccn2)cc1[N+](=O)[O-]
inactive: Potency [1] | Potency [2] | activation [3] 0.449% [at 17.1 µM, percent relative to cAMP agonist control] | Potency [4] | activity change, negative = inhibition [5] -23.3% [at 30.8 µM]

Cc1nn(-c2ccccc2)c(N2CCCC2)c1/C=C1\N=C(c2ccc(OC(C)C)cc2)OC1=O
inactive: Potency [1] | Potency [2] | Potency [3] | Potency [4] | Potency [5]

CN(C)C(CNS(=O)(=O)c1ccc(Cl)cc1)c1cccnc1 (stereo not given)
inactive: Potency [1] | Potency [2] | Potency [3] | Potency [4] | Potency [5]

COc1cc(NC(=S)NCCC(c2ccccc2)c2ccccc2)cc(OC)c1
inactive: Potency [1] | Potency [2] | activation [3] 6.66% [at 17.1 µM, percent relative to cAMP agonist control] | Potency [4] | activity change, negative = inhibition [5] 11% [at 30.8 µM]

CC1=CC2=NC(=O)/C(=C\c3cccn3CCOc3ccc(C)c(C)c3)C(=N)N2O1
inactive: Potency [1] | Potency [2] | Potency [3] | Potency [4] | Potency [5]

CCOc1ccc(C2=CC(c3cccc(Br)c3)n3c(nc4ccccc43)N2)cc1Cl (stereo not given)
inactive: Potency [1] | Potency [2] | Potency [3] | Potency [4] | Potency [5]

CCOc1ccc(CCNc2ncnc3onc(-c4ccc(Cl)cc4)c23)cc1OCC
inactive: Potency [1] | Potency [2] | Potency [3] | Potency [4] | Potency [5]

Cc1nn(-c2ccccc2)c(C)c1NC(=O)COC(=O)Cc1cccc(C(F)(F)F)c1
inactive: Potency [1] | Potency [2] | Potency [3] | Potency [4] | Potency [5]

CCc1ccccc1NC(=O)c1cc2sc(Cl)cc2n1CC
inactive: Potency [1] | Potency [2] | Potency [3] | Potency [4] | Potency [5]

CCOC(=O)C(C)n1cnc2c(nnn2-c2cccc(Cl)c2)c1=O (stereo not given)
inactive: Potency [1] | Potency [2] | activation [3] 0% [at 17.1 µM, percent relative to cAMP agonist control] | Potency [4] | activity change, negative = inhibition [5] -28.5% [at 30.8 µM]

C=CCn1c(-c2ccc(S(=O)(=O)N3CCOCC3)cc2)csc1=Nc1ccccc1
inactive: Potency [1] | Potency [2] | Potency [3] | Potency [4] | Potency [5]

Cc1cc(NC(=O)CSc2sc3c(O)cc(=O)[nH]c3c2C#N)ccc1Br
inactive: Potency [2] | Potency [3] | Potency [4] | Potency [5]
active: Potency [1] 42.6 µM

COc1ccc(/C=C2/SC(=S)N(c3ccc(S(=O)(=O)Nc4nccs4)cc3)C2=O)cc1
inactive: Potency [2] | Potency [3] | Potency [4] | Potency [5]
active: Potency [1] 33.8 µM

CCC(C)N(C(=O)COC(=O)C1CCN(S(=O)(=O)c2ccc(C)c(C)c2)CC1)C1CCS(=O)(=O)C1 (stereo not given)
inactive: Potency [1] | Potency [2] | Potency [3] | Potency [4] | Potency [5]

Cc1ccccc1CNC(=O)CCC(=O)N1CCSc2ccccc21
inactive: Potency [1] | Potency [2] | Potency [3] | Potency [4] | Potency [5]

CN(c1ncnc2onc(-c3cccc(Cl)c3)c12)C1CCCCC1
inactive: Potency [1] | Potency [2] | Potency [3] | outcome [4] inactive [at 12.7 µM] | Potency [5]
